# Source: PubChem BioAssay
# Sampled rows, rich in hits. Any-hit rate of the full collection: about 2.4%.
# GLS inhibitor: blocks human kidney-isoform glutaminase activity; GLS enzymatic activity, qHTS titration; Potency, µM (top dose mostly 45.5 µM), for inactives: at the top dose activity change, negative = inhibition, hits mostly inhibitors; actives 0.21% (n = 410,000); O94925; also: % is scaled to controls: 0 for no effect and ±100 for the full control effect
#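 Enzyme dispensed in phosphate buffer (45 mM, pH 8.2, 0.02% Tween-20), compounds pinned in, then 1 mM L-glutamine solution and the glutamate oxidase–HRP–Amplex Red mix added; fluorescence read immediately and again after 30 min at room temperature.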
# POLK inh: DNA polymerase kappa (human) inhibition; actives 0.53% (n = 400,000); Q9UBT6; purified Pol kappa, fluorescent DNA synthesis assay, 10 min; Potency, µM (doses to about 107 µM), for inactives: at the highest dose activity, negative = inhibition, usual class: inhibitors; also: % is scaled to controls: 0 for no effect and ±100 for the full control effect
# Target sequence (Q9UBT6 whole entry, looked up): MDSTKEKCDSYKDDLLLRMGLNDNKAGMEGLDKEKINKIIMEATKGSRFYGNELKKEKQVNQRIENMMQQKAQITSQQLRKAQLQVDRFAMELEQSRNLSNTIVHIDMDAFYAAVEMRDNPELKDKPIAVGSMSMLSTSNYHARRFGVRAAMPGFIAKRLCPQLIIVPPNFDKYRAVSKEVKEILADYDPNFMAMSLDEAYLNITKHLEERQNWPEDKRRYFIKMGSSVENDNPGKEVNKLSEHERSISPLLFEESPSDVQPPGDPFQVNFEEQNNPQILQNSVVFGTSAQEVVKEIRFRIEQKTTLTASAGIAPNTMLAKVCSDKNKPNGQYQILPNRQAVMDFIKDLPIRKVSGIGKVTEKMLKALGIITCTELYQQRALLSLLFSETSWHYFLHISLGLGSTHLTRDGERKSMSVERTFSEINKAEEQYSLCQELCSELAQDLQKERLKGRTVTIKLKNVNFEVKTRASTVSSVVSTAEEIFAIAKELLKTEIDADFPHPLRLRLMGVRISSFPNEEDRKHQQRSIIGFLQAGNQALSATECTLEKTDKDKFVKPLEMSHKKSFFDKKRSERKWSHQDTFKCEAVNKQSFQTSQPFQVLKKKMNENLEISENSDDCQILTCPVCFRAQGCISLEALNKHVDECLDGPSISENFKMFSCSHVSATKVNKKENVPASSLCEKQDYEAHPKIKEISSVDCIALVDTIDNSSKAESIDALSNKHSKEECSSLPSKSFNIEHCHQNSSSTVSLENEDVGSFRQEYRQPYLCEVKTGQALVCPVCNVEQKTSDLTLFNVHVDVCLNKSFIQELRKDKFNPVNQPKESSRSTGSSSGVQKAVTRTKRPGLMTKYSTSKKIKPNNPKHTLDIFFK
#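 First, compounds were pin-transferred onto 10 nM Pol kappa. After 15 min at room temperature, substrate was added to 50 nM final. Fluorescence was then measured kinetically at 0 and 10 min.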
# POLI inh: inhibitors of human DNA polymerase iota; Q9UNA4; AID 588590; Potency, µM (top dose mostly 115 µM), without a hit: at the top dose activity, negative = inhibition, actives largely listed as inhibitors; Pol iota fluorescent replication assay, 10 min; actives 1% (n = 390,000)
#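 Pol iota at 10 nM preincubated 15 min with compounds at room temperature; reaction started with fluorescent substrate, 50 nM final. Fluorescence read kinetically at 0 and 10 min; buffer-only wells as negative control.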
# POLB inh: DNA polymerase beta (human) inhibition. Potency, µM (top dose mostly 114 µM), inactives show at the highest dose activity change, negative = inhibition, usual class: inhibitors. P06746. actives 1.3% (n = 340,000). Pol beta primer extension/strand displacement, fluorescence kinetic; also: % is scaled to controls: 0 for no effect and ±100 for the full control effect
#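 Values derive from four-parameter Hill fits of normalized kinetic data: reads at 0 and 10 min following addition of 50 nM substrate to 10 nM Pol beta preincubated 15 min with compound.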
# KAT2A inh: GCN5L2 (KAT2A) acetyltransferase inhibition; Q92830; GCN5L2 HAT assay, ThioGlo1 CoA-SH fluorescence; Potency, µM (series often up to 58.9 µM), for the others: top-dose activity change, negative = inhibition, most hits filed as inhibitors; actives 0.21% (n = 390,000); also: % is scaled to controls: 0 for no effect and ±100 for the full control effect
#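 qHTS, 1536-well. 20nM enzyme, pH 7.5 HEPES/EDTA/Tween-20 buffer; 15 min compound preinc., RT. Start: 75uM H3(1-25), 70uM AcCoA, 50uM ThioGlo1. Read Ex340/Em540 at t=0 (autofluorescence flag) and t=20 min.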
# Pol eta inh: DNA polymerase eta (human) inhibition | recombinant Pol eta, fluorescent DNA replication assay | Q9Y253 | Potency, µM (titrated, usually from 114 µM), inactives show top-dose activity change, negative = inhibition, hits mostly inhibitors | actives 1.2% (n = 390,000); also: % is scaled to controls: 0 for no effect and ±100 for the full control effect
#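 Fluorescent replication assay: 50 nM final substrate added after a 15 min room-temperature compound preincubation with 10 nM enzyme. Signal taken at 0 min and again at 10 min.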
# Numbers without * were called inactive; ? = inconclusive; / = no result given; ! = a repeat was not active; [ ] = another dose, or the depositor's remark. Calls follow the shape of the dose curve; as a rule, active = well fitted inhibition curve with a large enough effect; inconclusive = small, poorly fitted or top-dose-only effect, or another doubt; inactive = no such curve, though single readings can be large or run the other way. Potency is read from the fitted curve at half-maximal effect.
SMILES,GLS inhibitor,POLK inh,POLI inh,POLB inh,KAT2A inh,Pol eta inh
CN(C)c1ccc(-c2nnc(SCC(=O)NCc3ccco3)n2C)cc1,/,-16%,-26%,/,/,/
Cc1cc(C(=O)O)ccc1-n1c(C)cc(/C=C2\SC(=O)NC2=O)c1C,5%,-27%,?,?,1%,50µM*
N#Cc1c(-c2ccco2)c2c([nH]c1=S)CCCC2,?,-28%,13µM*,28µM*,?,?
Cc1cc(C)c(C)c(S(=O)(=O)N[C@@H](C)C(=O)OCc2cc(=O)n3cc(Br)ccc3n2)c1C,-15%,?,50µM*,8.9µM*,-4%,?
CN(Cc1ccccc1)c1ccc(/C=C/c2nc3ccccc3s2)cc1,/,25µM*,89µM*,/,/,/
Cc1cc(C(=O)COC(=O)c2cc(Cl)ccc2N)c(C)n1Cc1ccco1,6%,-41%,?,40µM*,-10%,-16%
CC1CC(=O)c2c(cc3c(-c4c(O)cc(O)c5c(O)c6c(cc45)OC(C)CC6=O)c(O)cc(O)c3c2O)O1 (stereo not given),?,?,1.1µM*,18µM*,?,10µM*
O=C(Cc1cccs1)N/N=C/c1ccco1,-3%,-20%,-5%,-25%,-1%,?
CCCn1nc(C(=O)Nc2ccc(S(=O)(=O)Nc3ncccn3)cc2)c2ccccc2c1=O,11%,-24%,?,1%,-1%,50µM*
COc1ccc(NC(=O)CCS(=O)(=O)c2ccc(Br)s2)cc1,14%,?,?,32µM*,-7%,50µM*
NS(=O)(=O)c1ccc(CCNC(=O)CCC(=O)c2cccs2)cc1,-1%,-18%,-19%,/,0%,89µM*
CC1=C(C(=O)Nc2ccc(F)cc2F)C2(CCCCCC2)OC1=O,-1%,-14%,-6%,3%,-14%,-13%
O=C(O)CCC(=O)Nc1sc2c(c1C(=O)Nc1ccccc1)CCCCC2,0%,-27%,30%,?,-3%,89µM*!
Cc1cc(C)cc(NC2=C(N)C(=O)c3ccccc3C2=O)c1,8%,5%[60.1 µM],7.9µM*,-7%,-9%,-8%
CC(=O)Nc1scc(C)c1-c1nc2ccccc2s1,7%,-1%,53%,?,-5%,-23%
O=C(C[n+]1cccc(Br)c1)c1ccc(Br)cc1,/,-35%,?,/,/,/
Cc1ccc(/C=N/n2c(-c3ccccc3)csc2=S)cc1,-5%,/,/,/,/,/
O=C(NCc1cccnc1)[C@@H]1CC=C[C@@H]2CCN(C3CCCCC3)C(=O)[C@@H]21,/,7%,-5%,/,/,/
N#C/C(=C(/O)CCl)c1nc2c(s1)CCc1ccccc1-2,-27%,-27%,?,?,-14%,35µM*
Cc1ccc(-c2nc3nc(C)cc(N4CCN(c5cc(Cl)ccc5C)CC4)n3n2)cc1,1%,-13%,-22%,0%,-9%,-13%
COC(=O)c1cc2oc3ccccc3c2n1CC(=O)Nc1ccc(N(C)C)cc1,-3%,7%,22%,46%,0%,3%
COc1ccccc1C(=O)N=Nc1c(O)[nH]c2ccc([N+](=O)[O-])cc12,-12%,?,-21%,-27%,-9%,-7%
CCOC(=O)c1ccc(NS(=O)(=O)c2ccc(SC)cc2)cc1,1%,-7%,79µM*,-14%,-17%,-4%
CCCn1c2ccccc2c2cnn(CC(=O)N3CCCC(C)C3)c(=O)c21 (stereo not given),?,2%,0%,20%,-10%,1%
O=S(=O)(N=C1C=CC(=NS(=O)(=O)c2ccccc2)c2ccccc21)c1ccccc1,51%,/,/,/,/,50µM*
SMILES,GLS inhibitor,POLK inh,POLI inh,POLB inh,KAT2A inh,Pol eta inh
CC1(C)C(=O)Nc2ccccc2N1C(=O)COc1ccccc1C#N,?,?,35µM*,/,-2%,?
CC(C)c1nc2ccc(C(=O)NCCCN3CCN(c4cccc(Cl)c4)CC3)cc2o1,10%,-11%[60.1 µM],38%,1%,-15%,-8%
CCCC(C)NC(=O)c1c2c(nc3ccccc13)CCC2 (stereo not given),75%,?,?,18µM*,-15%,?
Cc1cccc(NC(=O)CN(C)S(=O)(=O)c2ccc3c(c2)c(=O)n(C)c(=O)n3C)c1C,1%,-10%,16%,-8%,-5%,-12%
O=C(Cn1c(=O)n(Cc2nc(-c3ccccc3)no2)c(=O)c2ccccc21)Nc1cccc(Cl)c1,-13%,-2%,20%,-1%,-5%,-17%
O=c1c(O)c(-c2cc(O)c(O)c(O)c2)oc2cc(O)ccc12,/,0.24µM*,/,/,?,/
CCOC(=O)C1Nc2ccc(C)cc2C2C=CCC12 (stereo not given),-16%,-22%,?,/,/,-11%
COc1ccc(-c2ccc3c(c2)S(=O)(=O)c2cccc(C(=O)NCc4cc(C)oc4C(F)(F)F)c2C3=O)cc1OC,?,?,?,/,-4%,11µM*
CCS(=O)(=O)N1N=C(c2ccc(C)cc2)CC1c1cc2ccc(OC)cc2nc1Cl (stereo not given),-7%,-9%,2%,2%,0%,?
C[C@H]1[C@@H](OC(=O)CCC(=O)O)OC2OC3(C)CC[C@H]4[C@H](C)CC[C@@H]1[C@@]24OO3 (stereo not given in full),-2%,5%[19.4 µM],/,/,4%,/
O=C(c1ccc2nc(-c3ccco3)c(-c3ccco3)nc2c1)N1CCN(c2ccccc2)CC1,7%,-28%,?,11µM*,?,-24%
CCCc1cc(=O)oc2c(C)c(OCC(=O)N3CCC[C@@H]3C(=O)O)ccc12,-4%,11%,10%,11%,-8%,3%
Cc1ccccc1C(=O)N1CCc2cc(-c3nc(NC(=O)Cc4ccc5c(c4)OCO5)sc3C)ccc21,-1%,-16%,4%,0.25µM*,6%,1%
CCOC(=O)C1CCN(C(=O)Cn2c(-c3cccs3)cc3cc(Cl)ccc32)CC1,5%,0%,16%,19%,-5%,-16%
O=C(Nc1ccc(S(=O)(=O)Nc2ncccn2)cc1)C1=COCCO1,0%,-25%,50µM*,/,2%,?
CC(C)CC1=C/C(=C/c2ccc(-c3ccccc3)o2)C(=O)O1,11µM*,45µM*,20µM*,16µM*,?,2.8µM*
